# Cav32 inh: blocks human Cav3.2 T-type calcium channel; 100,000 compounds, 4% hits; O95180; B-score at 10 µM; AID 449739; Cav3.2-expressing cells, Fluo-4 calcium fluorescence FDSS; hits give low values;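 active means single-dose well whose peak fluorescence ratio is a statistical outlier from its plate by either plate-standardised score or position-corrected B-score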
# CYP2C19 act: increases human CYP2C19 enzyme activity. 96,000 tested, under 10 active. recombinant CYP2C19, luciferin-H EGE luminescence; hits give high values; 0 = fully inhibited enzyme, 1 = untreated enzyme. activation factor at 5 µM;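 active means activation factor of at least 2 at 5 µM in the primary screen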
# Target sequence (P33261 whole entry, looked up): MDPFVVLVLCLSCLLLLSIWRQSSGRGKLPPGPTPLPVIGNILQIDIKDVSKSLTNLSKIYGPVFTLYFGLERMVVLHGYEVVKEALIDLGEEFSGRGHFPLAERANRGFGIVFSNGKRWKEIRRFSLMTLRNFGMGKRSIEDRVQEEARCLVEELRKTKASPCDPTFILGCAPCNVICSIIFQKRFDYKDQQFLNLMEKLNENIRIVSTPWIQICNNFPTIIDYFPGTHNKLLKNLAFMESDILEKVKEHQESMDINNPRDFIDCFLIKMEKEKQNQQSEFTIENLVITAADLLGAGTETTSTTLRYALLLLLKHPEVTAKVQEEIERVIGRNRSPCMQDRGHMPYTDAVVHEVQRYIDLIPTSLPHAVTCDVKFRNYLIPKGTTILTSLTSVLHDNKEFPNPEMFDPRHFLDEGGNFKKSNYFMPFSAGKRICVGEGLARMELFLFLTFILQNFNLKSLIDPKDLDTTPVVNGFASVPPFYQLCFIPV
# CYP2C19 inhib: blocks human cytochrome P450 2C19 | 96,000 compounds, 21% hits | CYP2C19 Supersomes, luciferin-H EGE luminescence, 30 min | AID 778 | inhibition, % at 5 µM | P33261;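 active means CYP2C19 inhibition above a set limit at 5 µM in the primary screen, cut at about 50% in these data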
# CYP2C9 inhib: blocks human cytochrome P450 2C9; P11712; CYP2C9 Supersomes, luciferin-H conversion, luminescence; inhibition, % at 5 µM; 96,000 compounds, 20% hits;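 active means blocking of liver enzyme CYP2C9 beyond about 50% at 5 µM, limit read from the data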
# CYP2C9 activ: CYP2C9 (human) activation; P11712; recombinant CYP2C9, luciferin-H conversion, luminescence; hits give high values; factor 1 = untreated enzyme, 0 = blocked; activation factor at 5 µM; 96,000 compounds, 1.4% hits;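 active means activation factor of 2 or more for CYP2C9 at a 5 µM dose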
# A number is an active result; i = inactive; nt = no result shown. Rows were chosen to be rich in hits. Some 27% of all compounds tested hit in one or more screens of this group.
SMILES,Cav32 inh,CYP2C19 act,CYP2C19 inhib,CYP2C9 inhib,CYP2C9 activ
O=C(OCc1nc2ccccc2s1)C1CCN(S(=O)(=O)c2cccs2)CC1,i,i,82.1,95.3,i
O=C1Nc2ccc(S(=O)(=O)N3CCOCC3)c3cccc1c23,i,i,59.2,i,i
CCCCOCCCNC(=O)/C=C/c1ccccc1Cl,i,nt,nt,nt,nt
O=C(N/N=C/c1ccc(-c2ccc(S(=O)(=O)Nc3ncccn3)cc2)o1)c1cc2ccccc2cc1O,nt,i,i,80.9,i
CCN(CC)CCN1C(=O)C(O)=C(C(C)=O)C1c1ccccc1 (centres undefined),nt,i,i,i,i
COc1ccccc1CNC(=O)C1CC(=O)N(c2ccc(C)c(C)c2)C1 (centres undefined),i,i,58,i,2.5
CCOc1ccc(N(CC(=O)NC2CCCCC2)C(=O)CSc2nnc(COc3ccccc3)o2)cc1,-4.3,nt,nt,nt,nt
O=C(CN1CCCN(S(=O)(=O)c2ccc(Br)cc2)CC1)Nc1ccc2c(c1)OCO2,i,nt,nt,nt,nt
CS(=O)(=O)NCCCNc1ccc(Cl)cc1[N+](=O)[O-],i,i,66.3,i,i
Cn1c(SCc2ccccc2F)nc2cccnc21,i,i,63.4,i,i
Cc1ccc(C)c(NC(=O)C2CC3c4ccccc4C2c2ccccc23)c1 (centres undefined),i,i,i,i,i
CN1CCN(c2ccc([N+](=O)[O-])cc2NC(=O)c2ccccc2Cl)CC1,i,i,i,i,i
COc1ccc(C(=O)NC2CCCCCC2)cc1S(=O)(=O)N1CCCc2ccccc21,i,i,i,i,i
COc1ccc(CNC(=O)CN(Cc2ccccc2)C(=O)c2csnn2)cc1,i,i,i,i,i
CCN=C1SC(CC(=O)Nc2sc(C)c(C)c2C(=O)OC)C(=O)N1CC (centres undefined),i,i,i,i,i
O=C(NCc1cccnc1)NC(C(F)(F)F)C(F)(F)F,i,i,66,i,i
CC(C)Oc1ccc(CNC2CCOC(C)(C)C2)cc1 (centres undefined),i,i,i,i,i
CC(C)(C)n1nnnc1C(c1cccnc1)N1CCN(C(=O)c2ccco2)CC1 (centres undefined),i,nt,nt,nt,nt
Cc1nc(C(=O)Nc2cccc(Cl)c2Cl)nn1-c1cc(OC(C)C)c(Cl)cc1Cl,nt,i,i,82,i
O=c1c2[nH]c3ccccc3c2ncn1CCCn1ccnc1,i,i,i,72,i
COC(=O)c1ccccc1S(=O)(=O)N1Cc2cc([N+](=O)[O-])ccc2Oc2ccccc21,i,i,100.4,61.5,i
CC(C)(C)c1ccc(/C=N/NC(=O)Cc2c[nH]c3ccccc23)cc1,i,i,i,74.0,i
CC(C)(C)c1cc(NC(=O)COC(=O)c2ccc3c(=O)n4c(nc3c2)CCC4)n(-c2ccccc2)n1,i,i,77,82,i
Cc1ccc(Cn2ccc(=O)c(OCc3ccccc3)c2C)cc1,i,i,i,i,i
COC(=O)C1=C(COc2ccccc2)NC(=O)NC1c1ccc(Br)cc1 (centres undefined),i,nt,nt,nt,nt
SMILES,Cav32 inh,CYP2C19 act,CYP2C19 inhib,CYP2C9 inhib,CYP2C9 activ
Cc1cc(C)c(C#N)c(Sc2nnnn2-c2ccccc2)n1,i,i,57,i,i
Cc1ccc(S(=O)(=O)/N=C2\C(=O)c3ccccc3C([O-])=C2n2cc[n+](CCC(C)C)c2)cc1,i,i,i,53,i
O=C(O)C1C2C=CC(C3CC23)C1C(=O)NCCc1ccccc1 (centres undefined),i,i,i,i,i
C=CCc1ccc(OC(=O)c2ccccc2)c(OC)c1,i,nt,nt,nt,nt
CCOC(=O)N1CCC(NC(=O)C2CCCN(C(=O)N3CCOc4ccccc43)C2)CC1 (centres undefined),i,i,i,80,i
C=CCn1c(COc2ccccc2)nnc1SCC(=O)N/N=C/c1ccc(C)cc1,i,i,i,i,i
CCOCCCn1c(C)nc2c(c1=O)c1nc3ccccc3nc1n2CCC1=CCCCC1,i,i,73.1,80.5,i
O=C(CN1CCN(c2ccccc2)CC1)N1CCN(c2ccccc2)CC1,i,i,i,i,i
O=C(NC1CCCC1)C(c1ccccn1)N(C(=O)c1csnn1)C1CC1 (centres undefined),i,i,i,i,i
O=C(Nc1ccccc1Cl)N1CCN(c2ncccn2)CC1,i,i,85,i,i
CCc1nccn1S(=O)(=O)c1cc(C)c(OC)cc1C,i,i,i,i,i
COc1cc2c(cc1OC)CN(C(=O)C1(c3ccccc3)CC1)CC2,i,i,i,54,i
Cc1ccc(N2CCN(c3ccc(C)cc3)C2c2cccnc2)cc1,i,i,76.5,i,i
COc1cc(N)c(Cl)cc1C(=O)N[C@@H]1CCN(CCCOc2ccc(F)cc2)C[C@@H]1OC,i,nt,nt,nt,nt
CNCC(O)Cn1c(C(F)(F)F)nc2ccccc21 (centres undefined),i,nt,nt,nt,nt
O=C(c1ccccn1)N(Cc1cc2ccccc2[nH]c1=O)C1CCCCC1,i,i,i,i,i
O=C(CN1CCC(n2nnc3cc(F)ccc32)CC1)Nc1ccc2c(c1)CCC2,-5.6,i,i,i,i
CC1(C)C(=O)C2(CCCCC2)C(=O)OC1c1ccc(O)cc1 (centres undefined),i,i,76.8,59.5,i
CCCCCn1c(CCCNC(=O)CC)nc2ccccc21,i,nt,nt,nt,nt
Cc1cc(C)cc(NC(=O)NCc2nnc(SCc3ccccc3)n2C)c1,-4.3,i,i,i,i
COc1ccc(NC(=O)CSc2nnc(-c3cccnc3)n2Cc2ccco2)c(OC)c1,i,i,i,i,i
CN1CCN(S(=O)(=O)c2ccc3c4c(cccc24)C(=O)N3)CC1,i,i,55.1,i,i
Cc1sc2ncn(CC(=O)OC(C)C)c(=O)c2c1C,i,i,67,i,i
Cc1nc2c(cnn2-c2ccccc2Cl)c(=O)n1-c1ccc(N2CCC(C)CC2)cc1,i,i,71.8,i,i
O=C(Nc1ccc(Cl)cc1)c1ccc2c(c1)OCO2,i,i,i,i,i
SMILES,Cav32 inh,CYP2C19 act,CYP2C19 inhib,CYP2C9 inhib,CYP2C9 activ
CN(C)c1nc(N)nc(CSc2nnnn2-c2ccccc2)n1,i,i,52,i,i
CN1C[C@@H]2C(c3ccc(C(F)(F)F)cc3)C3(c4ccc(C#N)cc4)CC2(C3)[C@H]1c1ccccc1 (some centres undefined),i,nt,nt,nt,nt
CCN(CCCNC(=O)CNC(=O)Cn1cnc2ccccc2c1=O)c1cccc(C)c1,-3.9,i,i,i,i
COC(=O)c1c[nH]n2c(=O)cc(CCl)nc12,i,i,i,i,i
Cc1c(C)n(CC(O)CN2C(=O)c3ccccc3S2(=O)=O)c2ccccc12 (centres undefined),-6.83,i,98.1,97.1,i
Cc1cc(Cl)ccc1NC(=O)CSc1nnc(Cc2cccs2)n1Cc1ccco1,-7.6,i,61,i,i
Nc1ccc(C(=O)N/N=C/c2ccccc2)cc1,-5.1,i,i,i,i
O=C1c2cccnc2Nc2ccccc2N1CCCF,i,i,i,i,i
CCN(C(=O)c1c(C)cc(=O)oc1C)c1ccc2c(c1)OCO2,i,i,i,i,i
CSc1nc(-c2ccccc2)nc(N)c1C(C)=O,nt,i,i,63,i

# Assay outcomes (PubChem BioAssay)
